# Data reported in the supplement of paper PMC11417369.
# ± gives the standard deviation of the averaged measurements. Whole data set: some 25,000 sequences, median “ln(normalized median fluorescence intensity)” near 8.9, cut for the highest 2% near 10. The list comes from a sample in which the highest values are over-represented; it also holds similar and randomly drawn sequences.
# Tested on: PfAP2-LT AP2 domain (GST-tagged)
# Assay: gcPBM binding intensity (ln(normalized median fluorescence intensity)); higher = stronger DNA binding
# Outline: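 Probes on an Agilent 4 × 180k array were primer-extended, double-stranded and 36 bp long, taken from intergenic genomic regions, with negative controls added. GST-tagged P. falciparum DNA-binding domains from E. coli, about 25 μg on average, were applied to the array for 1 h in 1× PBS containing 1% milk, 0.2 mg/ml BSA, 0.5% salmon testes DNA and 0.03% Triton X-100. Binding intensity, obtained after Alexa488 anti-GST antibody detection and a 488 nm scan, is the highest Masliner-normalised natural-log median intensity across replicate spots of either probe orientation.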
row,Sequence,gcPBM binding intensity (ln)
1,AAATTATGTGCCAATACACACACACCGATATATATA [CACACA_site8050],9.92 ± 0.21
2,GTGTATTTATGTTATACACACAAAAATATTTTGTAT [CACACA_site4305],9.01 ± 0.33
3,GAATAAAAATTTTAATGTACATATTTTTTATTTATA [XGTACX_site8935],8.41 ± 0.49
4,ACACGCACATATATATAAATATATATATATATAAAT [CACACA_negctrl_site1781],9.6 ± 0.28
5,ACGATGTTCATCACTACACACACAAAGAAATATATA [CACACA_site8859],9.26 ± 0.37
6,AGAGATATAAGAAAAGCACACACACCCAAAAAAAAA [CACACA_site8917],9.96 ± 0.29
7,AAAATACATGGACACACACACACACCGATATATATA [CACACA_site5885],10.4 ± 0.21
8,CACACGCACGGACACACACACAAAAAAAAAAAGAAA [CACACA_site6378],9.34 ± 0.58
9,AATAACCACAGACACACACACATATAAATATAAATA [CACACA_site7631],10 ± 0.46
10,AAAAAATATTGAAGTACACACATTATAAACTTTTTT [CACACA_site5029],8.86 ± 0.49
11,AAGAACAGATAAAATCGTACGTGAAACATGAACTTG [XGTACX_site7793],9.03 ± 0.48
12,AAAAAATCACGACACACACACACACTAAAAAAAAAA [CACACA_site6792],10.1 ± 0.2
13,AGGATATGCAGACACACACACATATATATATATATA [CACACA_site2201],10.3 ± 0.23
14,AAAACACGCGGACACACACACACACGCCCACATATA [CACACA_site7105],10.1 ± 0.33
15,ATTTCAAATTAATTTACACACTTCATACTAAAAGAC [CACACA_site3176],8.71 ± 0.4
16,AAGAAAATAGGGTTCATAGGATTATACTTTTGGAAT [TGCATGCA_negctrl_site80],8.59 ± 0.54
17,GAAAAGCATAGATGCACACATATATATATATATATA [CACACA_site2169],10.18 ± 0.014
18,TTTAAGCAAAAACACACACACATATATATATATATA [CACACA_site349],10.1 ± 0.16
19,TTTTTTCAATAAATAATCGTATATTGAATAATAATA [CACACA_negctrl_site822],8.07 ± 0.37
20,ATAAATGACAGACACACACACAAAAAAAAAAAACAA [CACACA_site2626],9.84 ± 0.57
21,TAGATACATAAACACACACACACATACATATATACA [CACACA_site9139],10.2 ± 0.23
22,AAGAAAAGCATAGATGCACACATATATATATATATA [CACACA_site8675],10.2 ± 0.32
23,AAAAAAAAAAAAAACACACACACACCCACATATACA [CACACA_site2663],10.2 ± 0.16

row,Sequence,gcPBM binding intensity (ln)
1,ATATACAATACAAAAACACACACAAAAAAAGAAAAG [CACACA_site8668],9.59 ± 0.4
2,CATAAATGTATATAAACATGCAAGGACAGACTTTTA [TGCATGCA_site900],8.92 ± 0.37
3,AAAACAAACAGACACACACACATATATATATATATA [CACACA_site3655],10.4 ± 0.24
4,TGAATAAATATATATACACACATATATGTATATATT [CACACA_site1642],8.95 ± 0.37
5,TTTTTCAGAAAAGAAACACACATATATATATTTATA [CACACA_site2372],8.56 ± 0.43
6,AAGAATACACCACGCACACACACTTGAGAAAAAATA [CACACA_site3828],9.96 ± 0.47
7,TATACATACAGACCCACACACAAAAAAAAAAAAAAA [CACACA_site6536],9.35 ± 0.5
8,AAAAAACAATTTGTGTGTACACATGATACGTTCGAT [XGTACX_site4112],9.39 ± 0.28
9,TTAGGTTATAAATACACACACAAAAGAAAAAAAAAA [CACACA_site5625],9.23 ± 0.55
10,CCTTTAAGCAAAAACACACACACATATATATATATA [CACACA_site348],9.945 ± 0.035
11,AAAATTTTGGAACGTGCACACATATGTAATATATAT [CACACA_site9004],9.32 ± 0.37
12,ACCAAATCATATATAGCACACAAATTCTTTATTATT [CACACA_site8911],8.94 ± 0.38
13,CACAAATATACAAATACACACAAATATACAAATACA [CACACA_site2385],9.42 ± 0.44
14,AAAAAAAAAACATACACACATACATACATATATATT [CACACA_site949],9.28 ± 0.27
15,TAAACAAATAAATAAACACACAATATATGTATATAT [CACACA_site3803],9.05 ± 0.38
16,TTAAACTTGAAACACACACACACACCGATATAAAAA [CACACA_site4578],10.06 ± 0.085
17,CATACAGATGGACACACACACACACCCACAGACAAA [CACACA_site4431],9.93 ± 0.36
18,AAAGGTATATATGTGTGTACATATATATATATATAT [XGTACX_site5629],9.955 ± 0.0071
19,AAAACAAACCCATTTACACACATAAATAAATCAATT [CACACA_site6126],9.38 ± 0.3
20,AAAAAAACACACACATATATATATATATATATATAT [GTGCAC_negctrl_site498],10.2 ± 0.16
21,AATAAATTGAAACACACACACACATATATATATATA [CACACA_site848],10.17 ± 0.042
22,AAATAAATATATATATGTACATACAAATACACGGTA [XGTACX_site8510],9.09 ± 0.4
23,TACAAACACCCATATACACACAAAAAAAAAATAAAA [CACACA_site5421],9.24 ± 0.49

row,Sequence,gcPBM binding intensity (ln)
1,TATAATAATCCACAAGCACACACACCCACATATATA [CACACA_site8343],9.91 ± 0.32
2,AAATATAAAAATAGCACACATATATACCTATATATA [CACACA_site4204],8.99 ± 0.38
3,CAATAATATATATATTGTACATTTTTTTTTATTATT [XGTACX_site3149],8.7 ± 0.38
4,ATTTTTTCTTATAAAAAAGAAAAAGAAAAAGAAAAA [CACACA_negctrl_site1216],8.02 ± 0.42
5,ACTAAAAGGCTTAAATGTACATATTATATATATATA [XGTACX_site5897],8.89 ± 0.42
6,CACAAGAAAATTCACACACACACATATATATATATA [CACACA_site3880],10.2 ± 0.14
7,TGAACACGCACAAATACACACAAAAAAAATAAATAA [CACACA_site6257],9.31 ± 0.49
8,TATATAAATGGACACACACACACCTTATAATTATTA [CACACA_site6093],10 ± 0.38
9,GTTCATAAATTAAACACACACACACCGCTGGATACC [CACACA_site5779],9.77 ± 0.16
10,TATAAATATACAAAGGTGCATAAAAAGTTATGTTTT [GTGCAC_site9832],8.72 ± 0.44
11,TATATATATATATATGCATGTACATATATTTGTTAT [TGCATGCA_site379],9.99 ± 0.4
12,CAAAGGGAAATTAACACACACATATTTATATTTATA [CACACA_site7202],9.2 ± 0.47
13,TGTTTATTTAATAATATTTTTTTTTTTATTATATTA [XGTACX_negctrl_site56],8.31 ± 0.54
14,CTAAAATACAGACACACACACACATATATATATATA [CACACA_site4150],10.07 ± 0.021
15,GCGTTGTTTTTAAAAAGTACATTTTTATATAAGTTA [XGTACX_site8780],8.54 ± 0.46
16,ATTCAAATATTAAAAAGTACAAAAAAAAAACAAAAA [XGTACX_site1174],8.63 ± 0.5
17,CAGTGCCAAATTAGCACACACATATATACATGAATT [CACACA_site2814],9.3 ± 0.38
18,AAACTTGTAAGAAACACACACACACGCATATAAATA [CACACA_site6518],9.98 ± 0.099
19,AATACACACCTGTGGGTGCTTATAATAAGCCACAAA,8.95 ± 0.45
20,AACAAATACGAACACACACACACACTAAAAAAAAAA [CACACA_site6386],10.3 ± 0.2
21,AAAAATAAAAATTGCACACTAAAAAATTACGCACGA [CACACA_site3418],8.94 ± 0.35
22,TATACATATATATACACACACACATATATATATATA [CACACA_site1299],9.9 ± 0.42
23,ATTCATATGAAACACACACACACACCCATAAAAAAA [CACACA_site3246],10.2 ± 0.2

row,Sequence,gcPBM binding intensity (ln)
1,TATAGATGTGGTTTATGTACATACTATAAAAAATCA [XGTACX_site1400],8.7 ± 0.49
2,ATTTAATACAAATACACACACAAATAAATACAGATA [CACACA_site5956],9.47 ± 0.26
3,GCATCGATCAAACATACACACATGGTTAATAAAAAT [CACACA_site8651],9.24 ± 0.47
4,TAGATACATACACGCACACACATATATATATATATA [CACACA_site12],10.11 ± 0.035
5,TTATTACATAACAATATACACACTATTGATTAAAGA [CACACA_site2933],8.68 ± 0.39
6,ATTTGGCATAAACACACACACACACCCACCCACATA [CACACA_site8096],10.1 ± 0.37
7,TTTTGCAAATATTACTGTACACAATCTCATATAATT [XGTACX_site2584],8.81 ± 0.35
8,AAGGATCACAGACAAACACACATATATATATATATA [CACACA_site4469],10.1 ± 0.16
9,TATTTACATATTTATATACACACTTTTGCGTGTCTG [CACACA_site1110],9.36 ± 0.67
10,TTTATTATCTTATTCACACACATATATAAATATGTA [CACACA_site7369],9.06 ± 0.42
11,TATTGCCCTGGACACACACACATATATATATATATA [CACACA_site5389],10.2 ± 0.064
12,AACAAAAAAACAAACACACACACACCCATATATATA [CACACA_site3652],10.03 ± 0.042
13,AAAAAAAAAAAAAACACACAAACAAATGAATAAATA [CACACA_site3300],8.99 ± 0.54
14,ATAATATGAAAACACACACACACACTAGAAAAAAAA [CACACA_site5153],10.2 ± 0.27
15,CTTGTCATTTTGCACACACACATGTATAGGTTATTA [CACACA_site7431],9.67 ± 0.16
16,TAAATAAAAAGACACACACACATATTTATATTTATA [CACACA_site7135],9.7 ± 0.19
17,CGAAATCATATGTACACACACATATATATATATATA [CACACA_site2151],10.1 ± 0.18
18,CACACTAAAAGACACACACACACACGCATATAAATA [CACACA_site7874],10.3 ± 0.4
19,ACAAGGAATATATAAGATAATTTTAAATATAACACG [CACACA_negctrl_site1734],8.73 ± 0.51
20,AATGAAATAAATAAGGGTACACATAAATATATATAT [XGTACX_site7006],9.04 ± 0.43
